The source of these data is PubChem BioAssay (NCI).

Compounds without any hit were thinned out: in the full panel of roughly 83,000, 20% have a hit.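 A percent growth of 40 corresponds to 60% growth inhibition; 0 means no net growth; -100 means all cells died. Active threshold: below 10.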 Values without a mark were called inactive. Calls of active or inactive are those of the source.

Among the test systems are NCI-H23 lung; NCI-H226 lung; NCI-H322M lung; HOP-62 NSCLC; NCI-H460 lung; HOP-92 NSCLC; NCI-H522 lung; A549/ATCC NSCLC; 786-0 renal; COLO 205 colon; DU-145 prostate; K-562 leukemia; MALME-3M melanoma; MDA-MB-231 breast; RXF 393 renal; SF-268 CNS; SF-295 CNS; SF-539 CNS; UACC-257 melanoma; M14 melanoma.
Holding throughout (assay): NCI-60 one-dose screen, 48 h (100 = growth as untreated, 0 = no growth, -100 = all killed)
What all share (conditions): 10 µM unless noted

For the molecule `Cc1csc(-c2ccc3c(c2)COC3(CCCN(C)C)c2ccc(F)cc2)c1` (stereo not given), the growth is 88.9% in the assay on NCI-H23 lung; 95.8% in the assay with NCI-H226 lung; 77% in the assay with NCI-H322M lung; -64.4% (active) in the assay with HOP-62 NSCLC; -45.7% (active) with NCI-H460 lung; 34.3% in the assay on HOP-92 NSCLC. Also, the growth in the assay on NCI-H522 lung was -38.8% (active); with A549/ATCC NSCLC it was 31.3%; with 786-0 renal, 61.8%; with COLO 205 colon it was -69.1% (active); in the assay on DU-145 prostate it was 42.8%; in the assay with K-562 leukemia, -19.9% (active). Moreover, the growth is -71.9% (active) with MALME-3M melanoma; 44.3% in the assay on MDA-MB-231 breast; 43.5% with RXF 393 renal; 57.2% in the assay with SF-268 CNS; 73.7% with SF-295 CNS; 73.9% in the assay with SF-539 CNS. In addition, the growth in the assay with UACC-257 melanoma was -57.7% (active); in the assay on M14 melanoma, -70.3% (active).
For `CC1(C)NCCC[C@]2(C)[C@H]3CC[C@@H]4[C@H]5[C@H](C(=O)/C=C/c6ccccn6)CC[C@]5(CO)CC[C@@]4(C)[C@]3(C)CC[C@@H]12`, the growth in the assay on NCI-H23 lung was 72.9%; with NCI-H226 lung it was 85.5%; with NCI-H322M lung, 86.4%; with HOP-62 NSCLC it was 77%; with NCI-H460 lung, 25.1%; with HOP-92 NSCLC it was 35.6%. In addition, the growth in the assay with NCI-H522 lung is 54.4%; in the assay on A549/ATCC NSCLC, 36.9%; with 786-0 renal, 85.4%; in the assay on COLO 205 colon it was -74.3% (active); with DU-145 prostate it was 67.7%; with K-562 leukemia, -2.17% (active). Moreover, the growth is 73.6% with MALME-3M melanoma; 71.1% in the assay on MDA-MB-231 breast; 56.7% in the assay with RXF 393 renal; 78.7% in the assay with SF-268 CNS; 88.8% in the assay with SF-295 CNS; 86.1% in the assay with SF-539 CNS. Also, the results for the growth in the assay with UACC-257 melanoma and in the assay with M14 melanoma were 64% and 61.1%, respectively.
In the case of `CC(C)/C=C/CC[C@](C)(O)[C@H]1CC[C@]2(C)[C@@H]1CC[C@@H]1[C@@]3(C)C/C(=C/c4cccc(C(F)(F)F)c4)C(=O)C(C)(C)[C@@H]3CC[C@]12C`, the growth with NCI-H23 lung is 96.3%; in the assay with NCI-H226 lung, 94.9%; in the assay on NCI-H322M lung, 105%; in the assay with HOP-62 NSCLC, 103%; in the assay with NCI-H460 lung it was 98.6%; in the assay with HOP-92 NSCLC, 92.7%. Also, the growth with NCI-H522 lung was 96.2%; with A549/ATCC NSCLC, 85%; in the assay with 786-0 renal it was 101%; in the assay on COLO 205 colon, 113%; in the assay on DU-145 prostate it was 96.8%; with K-562 leukemia it was 86.2%. Further, the growth in the assay with MALME-3M melanoma was 100%; with MDA-MB-231 breast, 88.9%; in the assay on RXF 393 renal, 105%; in the assay with SF-268 CNS, 93.3%; in the assay on SF-295 CNS, 101%; in the assay on SF-539 CNS, 97.6%. For the same molecule, the growth in the assay with UACC-257 melanoma was 95.2%; in the assay on M14 melanoma, 91.5%.
Take `Cc1ccc2oc(=O)cc(-c3sc(N4CCCCC4)nc3-c3ccccc3)c2c1`: the growth in the assay on NCI-H23 lung is 90.9%; in the assay with NCI-H226 lung it was 90.4%; in the assay on NCI-H322M lung it was 81.8%; in the assay with HOP-62 NSCLC, 89.7%; with NCI-H460 lung it was 91.1%; in the assay on HOP-92 NSCLC, 92.1%. Moreover, the growth was 89% with NCI-H522 lung; 99.6% in the assay with A549/ATCC NSCLC; 99.8% in the assay with 786-0 renal; 97.3% in the assay with COLO 205 colon; 98.5% with DU-145 prostate; 97.8% with K-562 leukemia. In addition, the growth with MALME-3M melanoma is 86%; in the assay on MDA-MB-231 breast it was 88.1%; with RXF 393 renal, 101%; in the assay with SF-268 CNS, 87.9%; in the assay on SF-295 CNS, 102%; in the assay on SF-539 CNS it was 94.7%. Also, the growth was 105% in the assay with UACC-257 melanoma and 97.3% in the assay on M14 melanoma.
On to `Cc1csc(Nc2nc(-c3cccc(Br)c3)nc(C(Cl)(Cl)Cl)n2)n1`, for which the growth is 85.6% in the assay with NCI-H23 lung; 110% with NCI-H226 lung; -29.9% (active) with NCI-H322M lung; 34% with HOP-62 NSCLC; 9.54% (active) with NCI-H460 lung; 51.2% with HOP-92 NSCLC. Also, the growth was 97.1% in the assay on NCI-H522 lung; 5.62% (active) in the assay with A549/ATCC NSCLC; 75.2% in the assay on 786-0 renal; 4.32% (active) with COLO 205 colon; -5.72% (active) with DU-145 prostate; 84% in the assay with K-562 leukemia. Further, the growth in the assay with MALME-3M melanoma was 98.8%; in the assay on MDA-MB-231 breast, 15.5%; with RXF 393 renal, 20.2%; in the assay with SF-268 CNS, 78.1%; in the assay with SF-295 CNS it was 20.7%; in the assay with SF-539 CNS, 41%. For the same molecule, the growth in the assay on UACC-257 melanoma was 60.6%; in the assay with M14 melanoma, 86.4%.
For `Nc1ncnc2nc(Br)[nH]c12`, the growth is 92.7% in the assay on NCI-H23 lung; 85.9% with NCI-H226 lung; 108% in the assay with NCI-H322M lung; 98% with HOP-62 NSCLC; 106% with NCI-H460 lung; 94.7% with HOP-92 NSCLC. Moreover, the growth with NCI-H522 lung was 85.9%; in the assay with A549/ATCC NSCLC, 77.1%; in the assay with 786-0 renal, 95.1%; with COLO 205 colon it was 103%; in the assay with DU-145 prostate, 102%; in the assay on K-562 leukemia, 89.6%. Moreover, the growth was 100% with MALME-3M melanoma; 99.8% in the assay on MDA-MB-231 breast; 103% in the assay on RXF 393 renal; 98.3% with SF-268 CNS; 102% in the assay on SF-295 CNS; 103% in the assay with SF-539 CNS. For the same molecule, the growth in the assay on UACC-257 melanoma was 87.7%; in the assay with M14 melanoma, 92.1%.
For the molecule `CCCC1CCCCN1C(=O)OCC(C)C` (stereo not given), the growth is 152% with NCI-H23 lung; 105% in the assay with NCI-H226 lung; 104% in the assay with NCI-H322M lung; 118% with HOP-62 NSCLC; 107% in the assay with NCI-H460 lung; 113% in the assay on HOP-92 NSCLC. Further, the growth in the assay with NCI-H522 lung is 99.4%; in the assay on A549/ATCC NSCLC it was 104%; with 786-0 renal, 106%; with COLO 205 colon, 99.7%; in the assay on DU-145 prostate it was 104%; in the assay with K-562 leukemia it was 103%. The growth was 107% with MALME-3M melanoma; 109% with MDA-MB-231 breast; 119% with RXF 393 renal; 96.1% in the assay with SF-268 CNS; 94.5% with SF-295 CNS; 100% in the assay on SF-539 CNS. Also, the growth is 110% with UACC-257 melanoma and 109% in the assay with M14 melanoma.
For `CCCCC[C@H]1C/C=C2/C(=O)C(Cl)=C[C@@H]2C/C=C\CCCC(=O)O[C@@H](CCCCC)C/C=C2/C(=O)C(Cl)=C[C@@H]2C/C=C\CCCC(=O)O1`, the growth with NCI-H23 lung is -24.7% (active); in the assay with NCI-H226 lung, -34.3% (active); in the assay with NCI-H322M lung, -31.2% (active); in the assay on HOP-62 NSCLC, -52.8% (active); in the assay with NCI-H460 lung, -27.2% (active); in the assay with HOP-92 NSCLC, -63.4% (active). In addition, the growth with NCI-H522 lung was -67.3% (active); with A549/ATCC NSCLC, -51.4% (active); with 786-0 renal, -66.9% (active); in the assay on COLO 205 colon, -76.4% (active); with DU-145 prostate, -31.4% (active); in the assay on K-562 leukemia, 0.851% (active). The growth with MALME-3M melanoma was -14.1% (active); in the assay with MDA-MB-231 breast, -29.9% (active); in the assay with RXF 393 renal, -87.5% (active); in the assay with SF-268 CNS it was 1.58% (active); with SF-295 CNS, -27.3% (active); with SF-539 CNS, -11.3% (active). Besides, the growth with UACC-257 melanoma is -63.5% (active); in the assay on M14 melanoma it was -61.5% (active).
